Records with an inconclusive call do not appear. Calls of active or inactive are those of the source. Calls come from the whole dose curve; as a rule, active = well fitted curve in the direction sought with a large enough effect; inconclusive = small, poorly fitted or top-dose-only effect, or another doubt; inactive = no such curve, though single readings can be large; an effect the other way counts as inactive or inconclusive.
Assays:
[1] = tested on: NIH3T3; assay: qHTS assay to identify novel small-molecules to repurpose for Merkel cell carcinoma treatment (AID 1296009); conditions: MCC and control cell lines, CellTiter-Glo viability, 72 h; at 44.8 µM (top of the series) unless noted; note: nearly all actives have a fitted effect of over 60% in size
How it was run: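 qHTS format: cells treated with library compounds in DMSO across 8 (NPC) or 11 (MIPE) concentrations. Readout after 72 hr at 37 degree celsius was CellTiter-Glo luminescence.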

[2] = tested on: C33A; assay: Primary qHTS to identify gynecologic anti-cancer compounds using libraries of approved drugs and bioactive compounds (AID 1345084); conditions: Gynecologic cancer cell panel viability, ATPlite luminescence, 48 h; series mostly up to 57.5 µM; note: % is set by controls: 0 for no effect and ±100 for the full control effect; nearly all actives have a fitted effect of over 55% in size
How it was run: (§1)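 Five-concentration response, 48 h; readout is ATP-driven luciferase luminescence.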

[3] = tested on: CAOV3; assay: as above; conditions: Gynecologic cancer cell panel viability, ATPlite luminescence, 48 h; series mostly up to 57.5 µM
How it was run: as §1

[4] = tested on: CASKI; assay: as above; conditions: Gynecologic cancer cell panel viability, ATPlite luminescence, 48 h; series mostly up to 57.5 µM
How it was run: as §1

[5] = tested on: Es-2; assay: as above; conditions: Gynecologic cancer cell panel viability, ATPlite luminescence, 48 h; series mostly up to 57.5 µM
How it was run: as §1

[6] = tested on: HeLa; assay: as above; conditions: Gynecologic cancer cell panel viability, ATPlite luminescence, 48 h; series mostly up to 57.5 µM
How it was run: as §1

[7] = tested on: Hek293T; assay: as above; conditions: Gynecologic cancer cell panel viability, ATPlite luminescence, 48 h, control line for the selectivity index; series mostly up to 57.5 µM
How it was run: as §1

[8] = tested on: JEG-3; assay: as above; conditions: Gynecologic cancer cell panel viability, ATPlite luminescence, 48 h; series mostly up to 57.5 µM
How it was run: as §1

[9] = tested on: OV90; assay: as above; conditions: Gynecologic cancer cell panel viability, ATPlite luminescence, 48 h; series mostly up to 57.5 µM
How it was run: as §1

[10] = tested on: PA-1; assay: as above; conditions: Gynecologic cancer cell panel viability, ATPlite luminescence, 48 h; series mostly up to 57.5 µM
How it was run: as §1

[11] = tested on: SKOV3; assay: as above; conditions: Gynecologic cancer cell panel viability, ATPlite luminescence, 48 h; series mostly up to 57.5 µM
How it was run: as §1

[12] = tested on: Tov-21-G; assay: as above; conditions: Gynecologic cancer cell panel viability, ATPlite luminescence, 48 h; series mostly up to 57.5 µM
How it was run: as §1

[13] = tested on: Tov112D; assay: as above; conditions: Gynecologic cancer cell panel viability, ATPlite luminescence, 48 h; series mostly up to 57.5 µM
How it was run: as §1

Cc1cn2cc(CC(=O)N3CCC4(CC3)CN(Cc3ccc(-n5nccn5)cc3Cl)C4)nc2s1
inactive: outcome [1] | Potency [2] | Potency [3] | outcome [4] | Potency [5] | Potency [6] | Potency [7] | Potency [8] | Potency [9] | Potency [10] | Potency [11] | Potency [12] | Potency [13]

CC(C)=CCC(O)[C@](C)(O)C1[C@H](O)C[C@@]2(C)C3CC=C4C(C[C@H](O)[C@@H](O[C@@H]5O[C@H](CO)[C@@H](O)[C@H](O)[C@H]5O)C4(C)C)[C@]3(C)C(=O)C[C@]12C (stereo partly drawn)
inactive: outcome [1] inactive [at 17.4 µM] | Potency [2] | Potency [3] | outcome [4] | Potency [5] | Potency [6] | Potency [7] | Potency [8] | Potency [9] | Potency [10] | Potency [11] | Potency [12] | Potency [13]

CC1=C(CO)CC(C(C)C2CCC3C4CC=C5CC(OC6OC(COC7OC(CO)C(O)C(O)C7O)C(O)C(O)C6O)CC(O)C5(C)C4CCC23C)OC1=O (stereo not drawn)
inactive: outcome [1] inactive [at 17.4 µM] | Potency [2] | Potency [3] | outcome [4] | Potency [5] | Potency [6] | Potency [7] | Potency [8] | Potency [9] | Potency [10] | Potency [11] | Potency [12] | Potency [13]

C[C@@H]1O[C@@H](O[C@@H]2[C@@H](O)[C@H](O[C@@H]3[C@@H](O)[C@@H](O)[C@H](O[C@H]4[C@H](OC(=O)[C@]56CCC(C)(C)C[C@H]5C5=CCC7[C@@]8(C)C[C@H](O)[C@H](O[C@@H]9O[C@H](C(=O)O)[C@@H](O)[C@H](O)[C@H]9O)[C@@](C)(CO)C8[C@H](O)C[C@@]7(C)[C@]5(C)C[C@H]6O)O[C@@H](CO)[C@@H]4O)O[C@H]3C)OC[C@H]2O)[C@H](O)[C@H](O)[C@H]1O (stereo partly drawn)
inactive: outcome [1] inactive [at 9.27 µM] | activity change, negative = cytotoxicity [2] 7.96% [at 6.55 µM] | activity change, negative = cytotoxicity [3] -1.08% [at 6.55 µM] | activity change, negative = cytotoxicity [4] 4.5% [at 6.55 µM] | activity change, negative = cytotoxicity [5] 7.92% [at 6.55 µM] | activity change, negative = cytotoxicity [6] 5.7% [at 6.55 µM] | activity change, negative = cytotoxicity [7] 11.5% [at 6.55 µM] | activity change, negative = cytotoxicity [8] 3.64% [at 6.55 µM] | activity change, negative = cytotoxicity [9] 0.206% [at 6.55 µM] | activity change, negative = cytotoxicity [10] 24% [at 6.55 µM] | activity change, negative = cytotoxicity [11] -4.92% [at 6.55 µM] | activity change, negative = cytotoxicity [12] 2.22% [at 6.55 µM] | activity change, negative = cytotoxicity [13] 5.57% [at 6.55 µM]

NC(Cc1c[nH]c2ccc(O)cc12)C(=O)O (stereo not drawn)
inactive: outcome [1] | Potency [2] | Potency [3] | outcome [4] | Potency [5] | Potency [6] | Potency [7] | Potency [8] | Potency [9] | Potency [10] | Potency [11] | Potency [12] | Potency [13]

Cc1nc2cc(-c3cc(F)cc(C#N)c3)ccc2s1
inactive: outcome [1] | Potency [2] | Potency [3] | outcome [4] | Potency [5] | Potency [6] | Potency [7] | Potency [8] | Potency [9] | Potency [10] | Potency [11] | Potency [12] | Potency [13]

CC1CC=C2C1CC1(O)C(=O)CC2(C)C1(C)CO (stereo not drawn)
inactive: outcome [1] | Potency [2] | Potency [3] | outcome [4] | Potency [5] | Potency [6] | Potency [7] | Potency [8] | Potency [9] | Potency [10] | Potency [11] | Potency [12] | Potency [13]

COc1ccccc1CN[C@H]1CCCN[C@H]1c1ccccc1
inactive: outcome [1] | Potency [2] | Potency [3] | outcome [4] | Potency [5] | Potency [6] | Potency [7] | Potency [8] | Potency [9] | Potency [10] | Potency [11] | Potency [12] | Potency [13]

CC1OC(OC2C(OC3C(O[C@H]4CC[C@@]5(C)C(CC[C@]6(C)C5CC=C5C7CC(C)(C)CC(O)[C@]7(C)CC[C@]56C)C4(C)C)OC(C(=O)O)C(O)C3O)OCC(O)C2O)C(O)C(O)C1O (stereo partly drawn)
inactive: outcome [1] inactive [at 9.27 µM] | activity change, negative = cytotoxicity [2] 14% [at 11.6 µM] | activity change, negative = cytotoxicity [3] 4.78% [at 11.6 µM] | activity change, negative = cytotoxicity [4] -6.68% [at 11.6 µM] | activity change, negative = cytotoxicity [5] 1.85% [at 11.6 µM] | activity change, negative = cytotoxicity [6] 7.99% [at 11.6 µM] | activity change, negative = cytotoxicity [7] -2.65% [at 11.6 µM] | activity change, negative = cytotoxicity [8] 6.46% [at 11.6 µM] | activity change, negative = cytotoxicity [9] 9.07% [at 11.6 µM] | activity change, negative = cytotoxicity [10] 30% [at 11.6 µM] | activity change, negative = cytotoxicity [11] 7.87% [at 11.6 µM] | activity change, negative = cytotoxicity [12] 6.64% [at 11.6 µM] | activity change, negative = cytotoxicity [13] 1.05% [at 11.6 µM]

COc1cccc(C)c1C(=O)O[C@@H]1C[C@H](O[C@H]2[C@H](O)C[C@H](O[C@@H]3CCC[C@H]4[C@H]3C=C[C@@H]3CCCC/C=C/[C@H]5C=C(C(=O)O)[C@@H](C)C[C@@]56OC(=O)C(=C6O)OC(=O)[C@@]34C)O[C@@H]2C)O[C@H](C)[C@H]1O
inactive: outcome [1] inactive [at 9.27 µM] | activity change, negative = cytotoxicity [2] 10.8% [at 11.6 µM] | activity change, negative = cytotoxicity [3] 3.73% [at 11.6 µM] | activity change, negative = cytotoxicity [4] 10.4% [at 11.6 µM] | activity change, negative = cytotoxicity [5] 4.28% [at 11.6 µM] | activity change, negative = cytotoxicity [6] 1.33% [at 11.6 µM] | activity change, negative = cytotoxicity [7] 3.45% [at 11.6 µM] | activity change, negative = cytotoxicity [8] -0.859% [at 11.6 µM] | activity change, negative = cytotoxicity [9] 2.5% [at 11.6 µM] | activity change, negative = cytotoxicity [10] 9.36% [at 11.6 µM] | activity change, negative = cytotoxicity [11] 18.8% [at 11.6 µM] | activity change, negative = cytotoxicity [12] 11.1% [at 11.6 µM] | activity change, negative = cytotoxicity [13] -1.83% [at 11.6 µM]

CC(/C=C/C=C(\C)C(=O)O[C@@H]1O[C@H](CO[C@@H]2O[C@H](CO)[C@@H](O)[C@H](O)[C@H]2O)[C@@H](O)[C@H](O)[C@H]1O)=C\C=C\C=C(C)\C=C\C=C(/C)C(=O)O[C@@H]1C[C@](O)(C(=O)O)C[C@@H](O)[C@H]1OC(=O)/C=C/c1ccc(O)c(O)c1
inactive: outcome [1] inactive [at 9.27 µM] | activity change, negative = cytotoxicity [2] 17.9% [at 11.6 µM] | activity change, negative = cytotoxicity [3] -20% [at 11.6 µM] | activity change, negative = cytotoxicity [4] 21.7% [at 11.6 µM] | activity change, negative = cytotoxicity [5] 1.04% [at 11.6 µM] | activity change, negative = cytotoxicity [6] 2.81% [at 11.6 µM] | activity change, negative = cytotoxicity [7] -2.06% [at 11.6 µM] | activity change, negative = cytotoxicity [8] 7.27% [at 11.6 µM] | activity change, negative = cytotoxicity [9] 8.2% [at 11.6 µM] | activity change, negative = cytotoxicity [10] -12.7% [at 11.6 µM] | activity change, negative = cytotoxicity [11] 3.61% [at 11.6 µM] | activity change, negative = cytotoxicity [12] 0.602% [at 11.6 µM] | activity change, negative = cytotoxicity [13] -1.9% [at 11.6 µM]

Reference: PubChem BioAssay (NCATS)
